Reference: PubChem BioAssay AID1159580 (chemical genetic matrix, 2015)
The whole screen tested about 5,500 compounds, of which about 2,000 (36%) were called active. Another 18% or so got no clear call; they are omitted. Cut-off read from the data, not from the text of the source: active = normalized growth mostly below about 0.91 (no sharp cut-off); inconclusive = no clear call, values can overlap the other calls; inactive = mostly above about 0.92. The list shows a part of the results.

Experiment: chemical genetic growth profiling, strain panel (AID 1159580);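 note: tested at 20 µM; growth read once vehicle control cultures reached saturation at 30 °C; 1 = growth at the plate median or of vehicle wells; lower values mean less growth of the strain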
Conditions: growth OD

Measured: normalized growth

C[C@@H]1C(=O)O[C@H]2[C@H]1CC[C@@]1(C)C=CC(=O)[C@@]3(C)O[C@@]213
inactive: S. cerevisiae deletion strains, locus YKL009W, strain mrt4, stronger effect = lower value 1.03 | S. cerevisiae deletion strains, locus YKL068W, stronger effect = lower value 1.01 | S. cerevisiae deletion strains, locus YKL085W, strain MDH1 (second series), stronger effect = lower value 1.01 | S. cerevisiae deletion strains, locus YKL085W, strain MDH1, stronger effect = lower value 1.01 | S. cerevisiae deletion strains, locus YKL160W, strain elf1, stronger effect = lower value 0.963 | S. cerevisiae deletion strains, locus YKL190W, strain CNB1, stronger effect = lower value 1.01 | S. cerevisiae deletion strains, locus YKR001C, strain vps1, stronger effect = lower value 1 | S. cerevisiae deletion strains, locus YKR026C, strain gcn3, stronger effect = lower value 1.01 | S. cerevisiae deletion strains, locus YKR091W, strain srl3, stronger effect = lower value 1 | S. cerevisiae deletion strains, locus YLL001W, strain dnm1, stronger effect = lower value 1.02 | S. cerevisiae deletion strains, locus YLL026W, stronger effect = lower value 1.01 | S. cerevisiae deletion strains, locus YLL041C, strain sdh2, stronger effect = lower value 1.01 | S. cerevisiae deletion strains, locus YLR027C, strain aat2, stronger effect = lower value 1.02 | S. cerevisiae deletion strains, locus YLR039C, strain RIC1, stronger effect = lower value 0.994 | S. cerevisiae deletion strains, locus YLR058C, strain SHM2, stronger effect = lower value 1.01 | S. cerevisiae deletion strains, locus YLR102C, strain apc9, stronger effect = lower value 1.01 | S. cerevisiae deletion strains, locus YLR113W, strain HOG1, stronger effect = lower value 1.03 | S. cerevisiae deletion strains, locus YLR221C, strain rsa3, stronger effect = lower value 1.01 | S. cerevisiae deletion strains, locus YLR258W, strain gsy2, stronger effect = lower value 1.03 | S. cerevisiae deletion strains, locus YLR262C, strain YPT6 (second series), stronger effect = lower value 0.996 | S. cerevisiae deletion strains, locus YLR262C, strain YPT6, stronger effect = lower value 0.997 | S. cerevisiae deletion strains, locus YLR268W, strain sec22, stronger effect = lower value 1.04 | S. cerevisiae deletion strains, locus YLR320W, strain mms22, stronger effect = lower value 1.03 | S. cerevisiae deletion strains, locus YLR330W, strain CHS5, stronger effect = lower value 1.01 | S. cerevisiae deletion strains, locus YLR342W, strain FKS1 (second series), stronger effect = lower value 1.01 | S. cerevisiae deletion strains, locus YLR342W, strain FKS1, stronger effect = lower value 1.01 | S. cerevisiae deletion strains, locus YLR357W, strain rsc2, stronger effect = lower value 1.02 | S. cerevisiae deletion strains, locus YLR370C, strain arc18, stronger effect = lower value 1.02 | S. cerevisiae deletion strains, locus YLR371W, strain rom2, stronger effect = lower value 1.03 | S. cerevisiae deletion strains, locus YLR384C, strain iki3, stronger effect = lower value 1 | S. cerevisiae deletion strains, locus YLR418C, strain cdc73, stronger effect = lower value 1.05 | S. cerevisiae deletion strains, locus YML016C, strain PPZ1, stronger effect = lower value 1.01 | S. cerevisiae deletion strains, locus YML032C, strain rad52, stronger effect = lower value 1.01 | S. cerevisiae deletion strains, locus YML120C, strain ndi1, stronger effect = lower value 1.03 | S. cerevisiae deletion strains, locus YML124C, strain tub3, stronger effect = lower value 1.02 | S. cerevisiae deletion strains, locus YMR058W, strain fet3, stronger effect = lower value 1.03 | S. cerevisiae deletion strains, locus YMR078C, strain ctf18, stronger effect = lower value 1.02 | S. cerevisiae deletion strains, locus YMR125W, strain sto1, stronger effect = lower value 0.999 | S. cerevisiae deletion strains, locus YMR129W, stronger effect = lower value 1.03 | S. cerevisiae deletion strains, locus YMR205C, strain PFK2, stronger effect = lower value 1.02 | S. cerevisiae deletion strains, locus YMR223W, strain ubp8, stronger effect = lower value 1.01 | S. cerevisiae deletion strains, locus YMR231W, strain pep5, stronger effect = lower value 1.01 | S. cerevisiae deletion strains, locus YMR263W, strain SAP30, stronger effect = lower value 1.02 | S. cerevisiae deletion strains, locus YMR307W, strain GAS1, stronger effect = lower value 1 | S. cerevisiae deletion strains, locus YNL067W, strain RPL9B, stronger effect = lower value 1.02 | S. cerevisiae deletion strains, locus YNL071W, strain lat1, stronger effect = lower value 1 | S. cerevisiae deletion strains, locus YNL128W, strain TEP1, stronger effect = lower value 1.03 | S. cerevisiae deletion strains, locus YNL153C, strain GIM3, stronger effect = lower value 1.02 | S. cerevisiae deletion strains, locus YNL183C, strain NPR1, stronger effect = lower value 0.974 | S. cerevisiae deletion strains, locus YNL209W, strain ssb2, stronger effect = lower value 1.01 | S. cerevisiae deletion strains, locus YNL233W, strain BNI4, stronger effect = lower value 1.03 | S. cerevisiae deletion strains, locus YNL248C, strain rpa49, stronger effect = lower value 1.03 | S. cerevisiae deletion strains, locus YNL250W, strain rad50, stronger effect = lower value 1.03 | S. cerevisiae deletion strains, locus YNL271C, strain bni1, stronger effect = lower value 1.01 | S. cerevisiae deletion strains, locus YNL298W, strain CLA4, stronger effect = lower value 1.01 | S. cerevisiae deletion strains, locus YNL307C, strain MCK1, stronger effect = lower value 1.03 | S. cerevisiae deletion strains, locus YNL322C, strain KRE1 (second series), stronger effect = lower value 1 | S. cerevisiae deletion strains, locus YNL322C, strain KRE1, stronger effect = lower value 1.01 | S. cerevisiae deletion strains, locus YNR049C, strain mso1, stronger effect = lower value 1.04 | S. cerevisiae deletion strains, locus YNR052C, strain pop2, stronger effect = lower value 1.01 | S. cerevisiae deletion strains, locus YOL006C, strain TOP1, stronger effect = lower value 1.04 | S. cerevisiae deletion strains, locus YOL012C, strain htz1 0.788 | S. cerevisiae deletion strains, locus YOL147C, strain pex11, stronger effect = lower value 1.01 | S. cerevisiae deletion strains, locus YOR001W, strain rrp6, stronger effect = lower value 1.05 | S. cerevisiae deletion strains, locus YOR061W, strain CKA2, stronger effect = lower value 1.02 | S. cerevisiae deletion strains, locus YOR069W, strain VPS5, stronger effect = lower value 1.01 | S. cerevisiae deletion strains, locus YOR070C, strain gyp1, stronger effect = lower value 1.01 | S. cerevisiae deletion strains, locus YOR080W, strain dia2, stronger effect = lower value 1 | S. cerevisiae deletion strains, locus YOR083W, strain WHI5, stronger effect = lower value 1 | S. cerevisiae deletion strains, locus YOR106W, strain vam3, stronger effect = lower value 0.999 | S. cerevisiae deletion strains, locus YOR136W, strain idh2, stronger effect = lower value 1.02 | S. cerevisiae deletion strains, locus YOR144C, strain elg1, stronger effect = lower value 1.02 | S. cerevisiae deletion strains, locus YOR184W, strain ser1, stronger effect = lower value 1.03 | S. cerevisiae deletion strains, locus YOR231W, strain MKK1, stronger effect = lower value 1.04 | S. cerevisiae deletion strains, locus YOR265W, strain rbl2, stronger effect = lower value 1.03 | S. cerevisiae deletion strains, locus YOR270C, strain vph1, stronger effect = lower value 1.1 | S. cerevisiae deletion strains, locus YOR290C, strain snf2, stronger effect = lower value 1.02 | S. cerevisiae deletion strains, locus YOR316C, strain cot1, stronger effect = lower value 1.02 | S. cerevisiae deletion strains, locus YPL051W, strain arl3, stronger effect = lower value 1.02 | S. cerevisiae deletion strains, locus YPL055C, strain LGE1, stronger effect = lower value 1.06 | S. cerevisiae deletion strains, locus YPL078C, strain atp4, stronger effect = lower value 1.02 | S. cerevisiae deletion strains, locus YPL106C, strain sse1, stronger effect = lower value 1.01 | S. cerevisiae deletion strains, locus YPL240C, strain hsp82, stronger effect = lower value 1.01 | S. cerevisiae deletion strains, locus YPL241C, strain CIN2, stronger effect = lower value 1 | S. cerevisiae deletion strains, locus YPL256C, strain CLN2, stronger effect = lower value 1.03 | S. cerevisiae deletion strains, locus YPR119W, strain clb2, stronger effect = lower value 1.01 | S. cerevisiae deletion strains, locus YPR141C, strain kar3, stronger effect = lower value 1.02 | S. cerevisiae deletion strains, locus YPR163C, strain tif3, stronger effect = lower value 1.02 | S. cerevisiae deletion strains, locus YPR167C, strain met16, stronger effect = lower value 1.02 | S. cerevisiae deletion strains, strain wtn01, stronger effect = lower value 1.03 | S. cerevisiae strains, strain wild type, stronger effect = lower value 1.02
